Assay [1] in a line: NS1 protein of Zika virus - qHTS assay to identify small molecule inhibitors in human HEK 293 cells (AID 1347053). Note: series mostly up to about 46 µM; nearly all actives have a fitted effect of over 55% in size. The essentials:
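Following 20 h seeding, HEK 293 cells took compound, then 1 h later ZIKV MR766 (MOI = 0.5). Incubation ran 24 h at 37 C before TR-FRET detection of NS1; a drop in signal indicates inhibition.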

Assay [2] can be described thus: qHTS of pediatric cancer cell lines to identify multiple opportunities for drug repurposing: Primary screen for TC32 cells (AID 1347089). Note: nearly all actives have a fitted effect of over 60% in size. In outline: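 Luminescent ATP read-out (CellTiter-Glo) of metabolically active TC32 cells after 48 h exposure. Concentration-response curves came from 11-point (MIPE, 0.78 nM–46 µM) or 8-point (NPC, 0.59 nM–46 µM) primary titrations; follow-up used 11 points.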

A short description of assay [3]: qHTS of pediatric cancer cell lines to identify multiple opportunities for drug repurposing: Primary screen for DAOY cells (AID 1347090). Note: series mostly up to about 46 µM; nearly all actives have a fitted effect of over 55% in size. In outline: (§1)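 Cell viability, CellTiter-Glo luminescence; 500-1,000 cells/well, 8- or 11-point titration, 48 h compound exposure at 37 degrees C, 5% CO2. Controls: DMSO neutral, bortezomib 2.3 µM final as positive.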
On the technique in general: In qHTS, concentration-response curves come from the screen itself.

Assay [4] is described as follows: qHTS of pediatric cancer cell lines to identify multiple opportunities for drug repurposing: Primary screen for SJ-GBM2 cells (AID 1347091). In outline:
as §1

A short description of assay [5]: qHTS of pediatric cancer cell lines to identify multiple opportunities for drug repurposing: Primary screen for A673 cells (AID 1347092). Note: nearly all actives have a fitted effect of over 45% in size. In outline: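 Cell viability of A673 measured by CellTiter-Glo ATP luminescence after 48 hours compound exposure. Dilution series spanned 0.78 nM to 46 µM (MIPE, 11-point) or 0.59 nM to 46 µM (NPC, 8-point); bortezomib 2.3 uM positive control.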

Assay [6] is described as follows: qHTS of pediatric cancer cell lines to identify multiple opportunities for drug repurposing: Primary screen for SK-N-MC cells (AID 1347093). Note: potency is the fitted concentration of half-maximal effect. In outline: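 Metabolically active cells were quantified by ATP-dependent luminescence (CellTiter-Glo, 15 min at room temperature) following 48 h treatment. Cells had been plated at 500-1,000 per well and settled for 5 h beforehand.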

The nature of assay [7]: qHTS of pediatric cancer cell lines to identify multiple opportunities for drug repurposing: Primary screen for BT-37 cells (AID 1347094). Note: series mostly up to about 57 µM. The essentials: (§2)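 Primary screen of approved and investigational compounds on cells in growth media at 37 degrees C, 5% CO2. MIPE set at 11-point and NPC set at 8-point dilutions; viability scored by ATP-based luminescence at 48 hours.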

Assay [8] is described as follows: qHTS of pediatric cancer cell lines to identify multiple opportunities for drug repurposing: Primary screen for NB-EBc1 cells (AID 1347095). In outline:
as §2

Assay [9] is described as follows: qHTS of pediatric cancer cell lines to identify multiple opportunities for drug repurposing: Primary screen for U-2 OS cells (AID 1347096). Note: nearly all actives have a fitted effect of over 50% in size. The essentials:
(§3)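 Cells (500-1,000/well) rested 5 h, then received compounds for 48 h; metabolically active cells were measured by CellTiter-Glo luminescence. Final concentrations spanned up to 46 µM (MIPE, 11-point) or 0.59 nM-46 µM (NPC, 8-point) in primary screens, 11-point in follow-ups.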

Assay [10] can be described thus: qHTS of pediatric cancer cell lines to identify multiple opportunities for drug repurposing: Primary screen for Saos-2 cells (AID 1347097). Note: nearly all actives have a fitted effect of over 40% in size. In outline: as §2
Assay [11] is described as follows: qHTS of pediatric cancer cell lines to identify multiple opportunities for drug repurposing: Primary screen for SK-N-SH cells (AID 1347098). Note: nearly all actives have a fitted effect of over 65% in size. In outline:
as §3

Assay [12] in a line: qHTS of pediatric cancer cell lines to identify multiple opportunities for drug repurposing: Primary screen for NB1643 cells (AID 1347099). Note: nearly all actives have a fitted effect of over 50% in size. The essentials:
as §2

A short description of assay [13]: qHTS of pediatric cancer cell lines to identify multiple opportunities for drug repurposing: Primary screen for LAN-5 cells (AID 1347100). In outline:
as §3

The nature of assay [14]: qHTS of pediatric cancer cell lines to identify multiple opportunities for drug repurposing: Primary screen for BT-12 cells (AID 1347101). Note: nearly all actives have a fitted effect of over 25% in size. The essentials:
as §3

Assay [15] in a line: qHTS of pediatric cancer cell lines to identify multiple opportunities for drug repurposing: Primary screen for Rh18 cells (AID 1347102). Note: nearly all actives have a fitted effect of over 65% in size. The essentials: as §3
Assay [16] can be described thus: qHTS of pediatric cancer cell lines to identify multiple opportunities for drug repurposing: Primary screen for OHS-50 cells (AID 1347103). Note: nearly all actives have a fitted effect of over 40% in size. The essentials: as §3
The nature of assay [17]: qHTS of pediatric cancer cell lines to identify multiple opportunities for drug repurposing: Primary screen for RD cells (AID 1347104). Note: nearly all actives have a fitted effect of over 55% in size. The essentials:
as §2

The nature of assay [18]: qHTS of pediatric cancer cell lines to identify multiple opportunities for drug repurposing: Primary screen for MG 63 (6-TG R) cells (AID 1347105). Note: nearly all actives have a fitted effect of over 50% in size. The essentials: as §2
A short description of assay [19]: qHTS of pediatric cancer cell lines to identify multiple opportunities for drug repurposing: Primary screen for control Hh wild type fibroblast cells (AID 1347106).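 Note: series mostly up to about 46 µM; a drop in luminescence marks cytotoxicity and a rise apparent proliferation; nearly all actives have a fitted effect of over 55% in size.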 In outline:
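Viability after 48 h compound treatment at 37C, 500-1,000 cells/well, read as ATP luminescence with CellTiter-Glo. Primary screens used 11-point (MIPE, 0.78 nM-46 µM) or 8-point (NPC, 0.59 nM-46 µM) final concentrations; follow-up screens used 11-point dilutions.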

Assay [20] can be described thus: qHTS of pediatric cancer cell lines to identify multiple opportunities for drug repurposing: Primary screen for Rh30 cells (AID 1347107). Note: series mostly up to about 46 µM; nearly all actives have a fitted effect of over 75% in size. The essentials:
as §3

The results in this text go back to PubChem BioAssay (NCATS).

Results filed as inconclusive are left out. Calls of active or inactive are those of the source. Calls come from the whole dose curve; as a rule, active = well fitted curve in the direction sought with a large enough effect; inconclusive = small, poorly fitted or top-dose-only effect, or another doubt; inactive = no such curve, though single readings can be large; an effect the other way counts as inactive or inconclusive.

With `CC(=O)OCC(=O)[C@@]1(O)CC[C@H]2[C@@H]3CCC4=CC(=O)C=C[C@]4(C)[C@@]3(F)[C@@H](O)C[C@@]21C`, the molecule was called inactive in assay [1], in assay [2], in [3], in assay [4], in assay [5] and in [7]. Also, the molecule was classed as inactive in assay [8], in assay [9], in [10], in assay [11], in assay [13] and in assay [14]. The call in assay [15], in assay [16], in assay [17], in [18], in assay [19] and in assay [20] was inactive. Besides, the Potency entry in assay [6] and in assay [12] was “inactive” throughout.
Consider `CC(=O)[C@@]1(O)CC[C@H]2[C@@H]3C[C@H](C)C4=CC(=O)C=C[C@]4(C)[C@@]3(F)[C@@H](O)C[C@@]21C`, for which the result in [1], in assay [2], in [3], in assay [4], in assay [5] and in assay [7] was inactive. The result in assay [8], in assay [9], in assay [10], in [11], in [13] and in assay [14] was inactive. The molecule was classed as inactive in assay [15], in [16], in assay [17], in assay [18], in assay [19] and in [20]. For the same molecule, the Potency entry in [6] and in [12] was “inactive” each time.
In the case of `CCOc1cc(NC(C)=O)ccc1C(=O)OC`, the outcome in [1], in assay [2], in assay [3], in assay [4], in assay [5] and in assay [7] was inactive. The molecule was called inactive in assay [8], in assay [9], in assay [10], in [11], in assay [13] and in assay [14]. For the same molecule, the result in [15], in [17], in assay [18], in [19] and in assay [20] was inactive. Also, the Potency entry in assay [6] and in [12] was “inactive” in each case.
Turning to `CNc1c2c(nn1C)CCCC2`, the molecule was called inactive in [1], in assay [2], in assay [3], in [4], in [5] and in [7]. The result in assay [8], in assay [9], in assay [10], in assay [11], in assay [13] and in assay [14] was inactive. Also, the outcome in assay [15], in assay [17], in assay [18], in assay [19] and in [20] was inactive. The Potency result in [6] and in assay [12] was “inactive” throughout.
In the case of `CCCNC(C)C(=O)Nc1c(C)csc1C(=O)OC` (stereo unspecified), the molecule was called inactive in assay [1], in assay [2], in [3], in assay [4], in assay [5] and in [7]. The molecule was classed as inactive in [8], in [9], in assay [10], in [11], in assay [13] and in assay [14]. The result in [15], in assay [16], in [17], in [18] and in assay [20] was inactive. In addition, the Potency entry in assay [6] and in [12] was “inactive” in each case.
For the molecule `O=C(O)COC(=O)Cc1ccccc1Nc1c(Cl)cccc1Cl`, the molecule was called inactive in assay [1], in [2], in assay [3], in assay [4], in [5] and in assay [7]. The result in [8], in assay [9], in [10], in [11], in assay [13] and in [14] was inactive. Further, the molecule was classed as inactive in assay [15], in assay [16], in [17], in assay [19] and in [20]. Moreover, in assay [6], the Potency was 26.6 µM (active). Further, the Potency entry in assay [12] was “inactive”.
Regarding `Cc1cccc(C)c1NC(=O)CC12CCCN1CCC2`, the call in assay [1], in assay [2], in [3], in assay [4], in assay [5] and in assay [7] was inactive. The molecule was called inactive in assay [8], in assay [9], in assay [10], in assay [11], in assay [13] and in assay [14]. In addition, the call in [15], in [16], in assay [17], in assay [18], in [19] and in assay [20] was inactive. Also, the Potency result in [6] and in assay [12] was “inactive” each time.
